Each sequence was assayed against ADRA2B (assay: pooled miR-30 sensor sort-seq; sequence = guide strand). Conditions: shRNA.
With TACACCTCGCACCACGTGCGCC the sensor-assay potency score (higher = more potent) was -1.33. TCATCTTAGACTGTTGCCGAGG was tested, and the sensor-assay potency score (higher = more potent) was -0.739. TTGGAGTTGTACTCCAGCGCGC was tested, and the sensor-assay potency score (higher = more potent) was -0.762. In the case of TAACTTGAAATAGTGATTCTGT, the sensor-assay potency score (higher = more potent) is reported as 0.986. TCGAGCGCCAGGTACACCTCGC showed a sensor-assay potency score (higher = more potent) of -0.894. Work on TTGTACTCCAGCGCGCGGCTCA yielded a sensor-assay potency score (higher = more potent) of -0.722. In the case of ATAACAGGGTTCAGTGAGCTGT, the sensor-assay potency score (higher = more potent) is reported as -0.793. With TAGACAAGGATCATGATGAGGC the sensor-assay potency score (higher = more potent) was 0.0762. For TAACAGGGTTCAGTGAGCTGTT, the sensor-assay potency score (higher = more potent) was -0.17. For AACGCCAATGACCACAGCCAGC, the sensor-assay potency score (higher = more potent) was -1.54. Sequence AAATCTAGCAGGTCCATCTGGC has a sensor-assay potency score (higher = more potent) of -0.198. Sequence TAGCGTAATAACTCAGACCTTT has a sensor-assay potency score (higher = more potent) of 0.245. AAGGTGAAGCGCTTCTCCCGGG was tested, and the sensor-assay potency score (higher = more potent) was -0.311. For TCCTGGTTGAGCTTGCACTGGG, the sensor-assay potency score (higher = more potent) was -0.653. With TTTTTGGTTCTCTAGTGTGTTC the sensor-assay potency score (higher = more potent) was -1.08. In the case of TACTCTGGCCTCAACAACCCAC, the sensor-assay potency score (higher = more potent) is reported as -0.575. Sequence TTCGAGTGTCCGTTGACCTCTC has a sensor-assay potency score (higher = more potent) of 0.0234. AAGATGGTGTAGATAACAGGGT showed a sensor-assay potency score (higher = more potent) of -0.352. TGTCCGTTGACCTCTCTGGCAG gave a sensor-assay potency score (higher = more potent) of -0.964.

These sequences were tested against ADRB1 in the same assay as above. Conditions: shRNA.
Sequence TCGCTGTCCGCCGCCGCCCCGC has a sensor-assay potency score (higher = more potent) of -1.6. With TAGAAGGAGACTACGGACGAGG the sensor-assay potency score (higher = more potent) was -0.754. Work on TTGGTGACGAAGTCGCAGCACT yielded a sensor-assay potency score (higher = more potent) of -0.788. ACGCACAGCACGTCCACTGAGG was tested, and the sensor-assay potency score (higher = more potent) was -1.84. TTGAAGAAGACGAAGAGGCGGT gave a sensor-assay potency score (higher = more potent) of 0.771. Sequence TCGAGTCGCTGTCCGCCGCCGC has a sensor-assay potency score (higher = more potent) of -1.38. For ATGAGCAGCACGATGAGCGCCA, the sensor-assay potency score (higher = more potent) was -0.267. In the case of TTGAGCGCCTTCTGCTCGCGCA, the sensor-assay potency score (higher = more potent) is reported as -1.01. In the case of TCGTCGTCGTCGTCCGAGGCGG, the sensor-assay potency score (higher = more potent) is reported as -1.56. Sequence ACTGAGGTCCACAGCTCGCAGA has a sensor-assay potency score (higher = more potent) of -1.49. Work on TTGGTGAGCGTCTGCAGCCGCG yielded a sensor-assay potency score (higher = more potent) of -1.38. TCGTCGTCGTCGTCGTCCGAGG gave a sensor-assay potency score (higher = more potent) of -1.7. GACATCGTCGTCGTCGTCGTCC was tested, and the sensor-assay potency score (higher = more potent) was -1.45. ACGAAGTCGCAGCACTTGGGGT showed a sensor-assay potency score (higher = more potent) of -1.34. In the case of TTGCGGAAGTCGGGGCTGCGGC, the sensor-assay potency score (higher = more potent) is reported as -1.38. Sequence TTGGGGTCGTTGTAGCAGCGGC has a sensor-assay potency score (higher = more potent) of -1.11. Work on TCCACTGAGGTCCACAGCTCGC yielded a sensor-assay potency score (higher = more potent) of -1.74. Sequence TCTTCTTCACCTGCTTCTGGGC has a sensor-assay potency score (higher = more potent) of -0.965. With AAGAAGGAGCCGTACTCCCAGC the sensor-assay potency score (higher = more potent) was -1.16. TCCACTGCTGAGACAGCGGCTC gave a sensor-assay potency score (higher = more potent) of -1.08. Work on TGTCGATCTTCTTCACCTGCTT yielded a sensor-assay potency score (higher = more potent) of 0.319.
Further: reference of the scale not given here.
